Test results as given in PubChem BioAssay (NCATS).
Where “and” joins values, the source holds several entries; their conditions need not be identical. Equal values may be shown once. Inconclusive results are not listed. Calls of active or inactive are those of the source. Unless noted, calls follow the shape of the dose curve; as a rule, active = well fitted curve in the direction sought with a large enough effect; inconclusive = small, poorly fitted or top-dose-only effect, or another doubt; inactive = no such curve, though single readings can be large; an effect the other way counts as inactive or inconclusive.

How the values were obtained:
[1] = molecular target: Glucocorticoid receptor (Homo sapiens) (UniProt P04150); assay: qHTS assay for small molecule agonists of glucocorticoid receptor signaling (AID 588532; active = well fitted curve in the direction sought with a large enough effect in the signal ratio, with a control signal flat; the % refers to the signal ratio;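 also: 100% = dexamethasone at 0.1 µM and 0% = DMSO only wells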); conditions: HeLa MMTV-bla, beta-lactamase ratio, agonist, 18 h; stronger effect = higher value; percent of dexamethasone control, DMSO zero
Outline: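 Cells were plated and rested 3-5 h at 37 C, compounds were added in titration and incubated 18 h, then CCF4 substrate was loaded for 2 h at RT before reading blue/green fluorescence. EC50 came from Hill-equation fitting.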

[2] = qHTS assay for small molecule antagonists of peroxisome proliferator-activated receptor delta signaling (AID 588535; active = well fitted inhibition curve with a large enough effect in the signal ratio, with a control signal flat, not every such curve was filed as active; the % refers to the signal ratio;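 as to max response: cells co-treated with a PPAR-delta agonist as stimulator during compound exposure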); conditions: HEK293T PPARd-UAS-bla, beta-lactamase FRET ratio, 18 h; 460 nm channel
Outline: (§1)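 Antagonist-mode beta-lactamase reporter (GeneBLAzer PPAR-delta-UAS-bla) in HEK293T cells, 2% charcoal/dextran FBS, 4000 cells/well. Compound titrations, 18 h at 37 C; CCF4 ratio read, IC50 and efficacy from Hill fits.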

[3] = molecular target: Peroxisome proliferator-activated receptor delta (Homo sapiens) (UniProt Q03181); assay: as above; conditions: HEK293T PPARd-UAS-bla, beta-lactamase FRET ratio, 18 h; series mostly up to 76.7 µM
Chain of Peroxisome proliferator-activated receptor delta (Homo sapiens) (Q03181 whole entry, looked up): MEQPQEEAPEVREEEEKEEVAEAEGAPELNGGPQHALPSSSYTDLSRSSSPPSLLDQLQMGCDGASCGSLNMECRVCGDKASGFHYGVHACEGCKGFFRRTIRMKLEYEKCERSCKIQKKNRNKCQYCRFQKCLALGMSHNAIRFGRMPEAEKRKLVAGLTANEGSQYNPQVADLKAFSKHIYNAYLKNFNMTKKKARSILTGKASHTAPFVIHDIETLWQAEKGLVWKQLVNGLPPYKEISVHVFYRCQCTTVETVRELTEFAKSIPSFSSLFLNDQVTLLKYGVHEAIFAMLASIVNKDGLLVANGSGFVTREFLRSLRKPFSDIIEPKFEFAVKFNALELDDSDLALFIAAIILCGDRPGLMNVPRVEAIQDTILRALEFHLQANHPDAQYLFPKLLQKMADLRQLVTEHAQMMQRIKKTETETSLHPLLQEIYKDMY
Outline: as §1

[4] = molecular target: Thyroid hormone receptor beta (Homo sapiens) (UniProt P10828); assay: qHTS assay for small molecule agonists of thyroid hormone receptor beta signaling (AID 588545; calls by dose curve); conditions: TR-UAS-bla GripTite HEK 293, beta-lactamase ratio, agonist mode, 18 h, percent of T3 response, DMSO as zero; series mostly up to 76.7 µM
Chain of Thyroid hormone receptor beta (Homo sapiens) (P10828 whole entry, looked up): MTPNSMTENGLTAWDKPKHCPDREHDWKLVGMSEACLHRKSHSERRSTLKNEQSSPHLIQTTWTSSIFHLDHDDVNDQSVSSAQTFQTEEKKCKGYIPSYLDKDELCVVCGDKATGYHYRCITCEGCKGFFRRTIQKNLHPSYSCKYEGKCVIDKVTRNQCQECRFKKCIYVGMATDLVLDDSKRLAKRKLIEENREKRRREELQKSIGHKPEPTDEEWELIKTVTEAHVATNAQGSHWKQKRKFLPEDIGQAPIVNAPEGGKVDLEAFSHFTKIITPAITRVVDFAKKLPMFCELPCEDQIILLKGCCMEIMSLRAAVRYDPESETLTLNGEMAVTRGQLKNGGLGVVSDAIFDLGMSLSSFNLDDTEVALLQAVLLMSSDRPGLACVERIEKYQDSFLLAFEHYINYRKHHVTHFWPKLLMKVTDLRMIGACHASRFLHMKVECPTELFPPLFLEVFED
Outline: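 HEK 293 TR-UAS-bla; agonist mode; 18 hrs, 37 C; CCF4, ex 405/em 460 and 530 nm; norm. T3 10 nM = 100%, DMSO = 0%; Hill fit → EC50, efficacy.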

[5] = molecular target: Thyroid hormone receptor beta (Homo sapiens) (UniProt P10828); assay: qHTS assay for small molecule antagonists of thyroid hormone receptor beta signaling (AID 588547; active = well fitted inhibition curve with a large enough effect in the signal ratio, with a control signal flat, not every such curve was filed as active; the % refers to the signal ratio;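 also: cells stimulated with 0.4 nM T3 agonist during compound exposure; % is scaled to controls: 0 for no effect and ±100 for the full control effect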); conditions: TR-UAS-bla HEK293, beta-lactamase ratio, antagonist mode, 18 h
Outline: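 TR-UAS-bla GripTite HEK293 cells in 2% charcoal/dextran FBS medium; compounds 0.59 nM to 92 uM with T3 at 0.4nM final, 18 h at 37 C. Beta-lactamase read by CCF4 fluorescence (460/530 nm); Hill fits gave IC50 and efficacy.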

[6] = molecular target: Voltage-gated inwardly rectifying potassium channel KCNH2 (Homo sapiens) (UniProt Q12809); assay: qHTS Assay for Small Molecule Inhibitors of the Human hERG Channel Activity (AID 588834); conditions: U2OS BacMam hERG, FluxOR thallium flux fluorescence; series mostly up to 46.1 µM;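 also: lower thallium flux fluorescence means stronger hERG block; nearly all actives have a fitted effect of over 50% in size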; also: potency is read from the fitted curve at half-maximal effect
Chain of Voltage-gated inwardly rectifying potassium channel KCNH2 (Homo sapiens) (Q12809 whole entry, looked up): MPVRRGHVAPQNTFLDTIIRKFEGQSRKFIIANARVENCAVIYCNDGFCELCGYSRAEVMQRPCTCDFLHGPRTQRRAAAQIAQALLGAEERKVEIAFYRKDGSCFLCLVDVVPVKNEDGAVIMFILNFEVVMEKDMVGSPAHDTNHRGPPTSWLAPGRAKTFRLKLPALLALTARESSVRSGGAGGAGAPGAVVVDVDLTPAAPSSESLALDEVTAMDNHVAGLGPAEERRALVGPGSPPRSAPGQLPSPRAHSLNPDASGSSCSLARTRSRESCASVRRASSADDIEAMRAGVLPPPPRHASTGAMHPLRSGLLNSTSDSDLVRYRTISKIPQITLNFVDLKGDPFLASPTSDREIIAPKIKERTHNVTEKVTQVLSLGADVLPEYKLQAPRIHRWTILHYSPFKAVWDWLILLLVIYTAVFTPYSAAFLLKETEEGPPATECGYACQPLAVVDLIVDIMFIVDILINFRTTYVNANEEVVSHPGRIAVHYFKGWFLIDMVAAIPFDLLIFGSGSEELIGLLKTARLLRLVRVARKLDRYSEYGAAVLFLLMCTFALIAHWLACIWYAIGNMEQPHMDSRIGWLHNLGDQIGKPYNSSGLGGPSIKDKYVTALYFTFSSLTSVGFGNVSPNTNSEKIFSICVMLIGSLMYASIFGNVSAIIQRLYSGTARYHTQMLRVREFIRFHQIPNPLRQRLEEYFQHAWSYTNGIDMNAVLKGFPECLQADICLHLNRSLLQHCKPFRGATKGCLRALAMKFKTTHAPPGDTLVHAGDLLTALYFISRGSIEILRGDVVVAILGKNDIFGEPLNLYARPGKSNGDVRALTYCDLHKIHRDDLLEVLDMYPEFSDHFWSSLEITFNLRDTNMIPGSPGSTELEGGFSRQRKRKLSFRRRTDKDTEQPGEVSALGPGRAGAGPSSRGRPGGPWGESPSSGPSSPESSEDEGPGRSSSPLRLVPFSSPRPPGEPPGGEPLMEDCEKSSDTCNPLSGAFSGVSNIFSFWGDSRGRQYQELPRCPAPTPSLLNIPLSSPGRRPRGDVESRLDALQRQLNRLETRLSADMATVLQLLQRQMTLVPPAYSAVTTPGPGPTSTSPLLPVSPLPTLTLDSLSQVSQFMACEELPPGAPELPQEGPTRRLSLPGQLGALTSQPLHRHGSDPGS
Outline: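 Blockade is seen as reduced FluxOR thallium-flux fluorescence in U2OS cells expressing hERG from a BacMam construct, in Opti-MEM with 2% FCS. Concentration-response data fitted to the Hill equation for AC50.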

[7] = molecular target: Luciferin 4-monooxygenase (Photinus pyralis) (UniProt P08659); assay: Biochemical firefly luciferase enzyme assay for NPC (AID 624030); also: nearly all actives have a fitted effect of over 70% in size; also: potency is read from the fitted curve at half-maximal effect; conditions: purified P. pyralis luciferase, luminescence, 5 min; series mostly up to 58.6 µM
Outline: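 Purified P. pyralis luciferase at 10 nM in 50 mM Tris Acetate (final), luminescence read within 5 minutes of enzyme addition to compounds. Activity normalised to PTC124 versus DMSO; concentration-response curves classed by r2, magnitude and activity.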

[8] = S16 Schwann cell viability assay (CellTiter-Glo assay) (AID 624031); conditions: S16 rat Schwann cells viability, 24 h; series mostly up to 57.5 µM;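 also: native untransfected S16 rat Schwann cells; cellular ATP luminescence as a viability measure; plate controls were DMSO-treated cells for no effect and cell-free wells for full effect; nearly all actives have a fitted effect of over 70% in size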
Outline: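 Parental S16 cells, 24 h compound, 37 °C. ATP-luminescence viability; DMSO = 0% activity, empty wells as reference; curves classified by fit quality and efficacy.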

[9] = molecular target: Androgen receptor (Homo sapiens) (UniProt P10275); assay: qHTS assay for small molecule agonists of androgen receptor signaling (AID 588515; active = well fitted curve in the direction sought with a large enough effect in the signal ratio, with a control signal flat; the % refers to the signal ratio; also: % is scaled to controls: 0 for no effect and ±100 for the full control effect); conditions: AR-UAS-bla HEK293, beta-lactamase ratio, agonist 16 h; stronger effect = higher value
Chain of Androgen receptor (Homo sapiens) (P10275 whole entry, looked up): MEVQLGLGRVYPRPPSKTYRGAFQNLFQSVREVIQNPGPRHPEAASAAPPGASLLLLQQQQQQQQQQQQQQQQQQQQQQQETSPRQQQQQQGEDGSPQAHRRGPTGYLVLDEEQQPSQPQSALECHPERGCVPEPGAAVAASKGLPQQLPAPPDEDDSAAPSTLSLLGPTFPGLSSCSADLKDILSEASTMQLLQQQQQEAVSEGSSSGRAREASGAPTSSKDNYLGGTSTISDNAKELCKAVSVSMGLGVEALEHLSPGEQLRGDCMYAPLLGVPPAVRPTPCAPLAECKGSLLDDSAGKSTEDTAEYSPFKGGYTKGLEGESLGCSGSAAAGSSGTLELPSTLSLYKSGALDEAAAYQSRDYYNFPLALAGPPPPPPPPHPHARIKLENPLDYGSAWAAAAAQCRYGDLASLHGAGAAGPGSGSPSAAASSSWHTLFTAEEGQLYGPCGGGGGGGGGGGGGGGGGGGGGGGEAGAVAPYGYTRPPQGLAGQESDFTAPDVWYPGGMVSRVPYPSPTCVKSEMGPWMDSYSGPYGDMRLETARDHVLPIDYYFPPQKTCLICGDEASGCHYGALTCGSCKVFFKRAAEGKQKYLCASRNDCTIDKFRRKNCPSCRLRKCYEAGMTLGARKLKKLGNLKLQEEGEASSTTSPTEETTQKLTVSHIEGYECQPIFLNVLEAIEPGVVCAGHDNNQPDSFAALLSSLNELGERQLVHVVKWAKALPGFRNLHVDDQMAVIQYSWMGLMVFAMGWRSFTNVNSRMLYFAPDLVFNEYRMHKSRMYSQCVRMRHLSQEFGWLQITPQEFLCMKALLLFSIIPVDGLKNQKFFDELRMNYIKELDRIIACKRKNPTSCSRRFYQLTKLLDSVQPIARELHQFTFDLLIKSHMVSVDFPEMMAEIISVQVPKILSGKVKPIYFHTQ
Outline: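 EC50 and efficacy came from Hill fits of titrations (up to 92 uM) normalized to 30 nM R1881 as 100% and DMSO as 0%. Compound exposure was 16 h at 37 C on AR-UAS-bla HEK293 cells, with a 405/460/530 nm CCF4 fluorescence read.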

[10] = molecular target: Glucocorticoid receptor (Homo sapiens) (UniProt P04150); assay: qHTS assay for small molecule antagonists of glucocorticoid receptor signaling (AID 588533; active = well fitted inhibition curve with a large enough effect in the signal ratio, with a control signal flat, not every such curve was filed as active; the % refers to the signal ratio; also: % is scaled to controls: 0 for no effect and ±100 for the full control effect); conditions: HeLa MMTV-bla, GRE beta-lactamase ratio, antagonist mode, 18 h; series mostly up to 76.8 µM
Outline: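 Antagonist-mode qHTS: compound titrations added to GRE-bla HeLa cells, then dexamethasone 2 nM final; 18 h, 37 C. CCF4 FRET fluorescence normalized to dexamethasone and DMSO; IC50 from Hill fit.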

[11] = molecular target: Bile acid receptor (Homo sapiens) (UniProt Q96RI1); assay: qHTS assay for small molecule antagonists of farnesoid X receptor signaling (AID 588526; calls by dose curve; also: potency is read from the fitted curve at half-maximal effect); conditions: HEK293T FXR-UAS-bla, beta-lactamase ratio, antagonist mode; series mostly up to 76.7 µM
Chain of Bile acid receptor (Homo sapiens) (Q96RI1 whole entry, looked up): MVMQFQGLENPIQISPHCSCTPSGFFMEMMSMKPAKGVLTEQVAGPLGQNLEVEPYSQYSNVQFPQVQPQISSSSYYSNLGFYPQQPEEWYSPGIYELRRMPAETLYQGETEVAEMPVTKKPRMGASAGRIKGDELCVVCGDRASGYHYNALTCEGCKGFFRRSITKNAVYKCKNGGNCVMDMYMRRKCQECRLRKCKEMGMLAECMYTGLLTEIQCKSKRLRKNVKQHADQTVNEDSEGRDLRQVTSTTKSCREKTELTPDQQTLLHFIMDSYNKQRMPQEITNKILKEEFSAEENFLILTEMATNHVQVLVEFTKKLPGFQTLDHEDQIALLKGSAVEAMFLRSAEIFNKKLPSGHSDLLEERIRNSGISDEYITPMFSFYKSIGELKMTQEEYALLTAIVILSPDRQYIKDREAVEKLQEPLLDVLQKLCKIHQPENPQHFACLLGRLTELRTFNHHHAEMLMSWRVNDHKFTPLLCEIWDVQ
Outline: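 Antagonist mode: titrated compounds tested against chenodeoxycholic acid stimulation (normalized to 50 uM CDCA and DMSO) in GeneBLAzer HEK293T cells for 16 h. Beta-lactamase read by CCF4 fluorescence; IC50 from Hill fits.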

[12] = molecular target: Vitamin D3 receptor (Homo sapiens) (UniProt P11473); assay: qHTS assay for small molecule antagonists of vitamin D receptor signaling (AID 588541; calls by dose curve;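 also: receptor activated by calcitriol during compound treatment; % is scaled to controls: 0 for no effect and ±100 for the full control effect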); conditions: HEK293T VDR-UAS-bla, beta-lactamase ratio, antagonist mode; series mostly up to 76.7 µM
Chain of Vitamin D3 receptor (Homo sapiens) (P11473 whole entry, looked up): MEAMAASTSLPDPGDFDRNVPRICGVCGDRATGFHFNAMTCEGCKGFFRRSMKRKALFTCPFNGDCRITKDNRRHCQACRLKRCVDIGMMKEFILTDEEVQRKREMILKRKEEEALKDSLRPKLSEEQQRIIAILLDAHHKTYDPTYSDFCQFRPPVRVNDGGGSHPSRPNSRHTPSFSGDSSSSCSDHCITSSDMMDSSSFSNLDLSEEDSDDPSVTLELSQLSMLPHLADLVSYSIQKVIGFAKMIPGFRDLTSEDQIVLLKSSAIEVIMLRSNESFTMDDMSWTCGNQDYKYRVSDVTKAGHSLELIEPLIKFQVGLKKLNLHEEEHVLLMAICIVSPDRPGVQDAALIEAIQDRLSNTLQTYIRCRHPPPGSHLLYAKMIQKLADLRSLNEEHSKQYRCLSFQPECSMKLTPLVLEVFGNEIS
Outline: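 VDR-UAS-bla HEK293T cells in 2% charcoal-stripped FBS were stimulated with 1-alpha,25-dihydroxyvitamin D3 (3 nM final) plus compound for 16 h at 37 C. The beta-lactamase CCF4 readout was normalized to 50 nM agonist and DMSO, and Hill fits gave IC50.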

[13] = molecular target: Vitamin D3 receptor (Homo sapiens) (UniProt P11473); assay: qHTS assay for small molecule agonists of vitamin D receptor signaling (AID 588543; calls by dose curve;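 also: 0% = DMSO basal and 100% = reference agonist control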); conditions: HEK293T VDR-UAS-bla, beta-lactamase ratio, 16 h; series mostly up to 76.8 µM
Outline: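 Measured: β-lactamase reporter activity (CCF4, 405 nm excitation, 460/530 nm emission) in HEK293T VDR-UAS-bla cells after 16 h compound exposure at 37 °C. Normalization against 50 nM 1α,25-dihydroxyvitamin D3 and DMSO; Hill-fit EC50.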

[14] = qHTS assay for small molecule antagonists of retinoid X receptor alpha signaling (AID 588546; active = well fitted inhibition curve with a large enough effect in the signal ratio, with a control signal flat, not every such curve was filed as active; the % refers to the signal ratio; also: potency is read from the fitted curve at half-maximal effect); conditions: HEK293T RXRa-UAS-bla, beta-lactamase ratio, antagonist mode; measured here: W530 green channel, cytotoxicity proxy
Outline: (§2)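 Beta-lactamase reporter inhibition, read as CCF4 fluorescence ratio (ex 405, em 460/530 nm) after 2 h at RT. HEK293T UAS-bla cells, 2500/well, were stimulated with 9-cis-RA at 500 or 100 nM final alongside test compound for 18 h at 37 C.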

[15] = molecular target: Retinoic acid receptor RXR-alpha (Homo sapiens) (UniProt P19793); assay: as above; conditions: HEK293T RXRa-UAS-bla, beta-lactamase ratio, antagonist mode
Chain of Retinoic acid receptor RXR-alpha (Homo sapiens) (P19793 whole entry, looked up): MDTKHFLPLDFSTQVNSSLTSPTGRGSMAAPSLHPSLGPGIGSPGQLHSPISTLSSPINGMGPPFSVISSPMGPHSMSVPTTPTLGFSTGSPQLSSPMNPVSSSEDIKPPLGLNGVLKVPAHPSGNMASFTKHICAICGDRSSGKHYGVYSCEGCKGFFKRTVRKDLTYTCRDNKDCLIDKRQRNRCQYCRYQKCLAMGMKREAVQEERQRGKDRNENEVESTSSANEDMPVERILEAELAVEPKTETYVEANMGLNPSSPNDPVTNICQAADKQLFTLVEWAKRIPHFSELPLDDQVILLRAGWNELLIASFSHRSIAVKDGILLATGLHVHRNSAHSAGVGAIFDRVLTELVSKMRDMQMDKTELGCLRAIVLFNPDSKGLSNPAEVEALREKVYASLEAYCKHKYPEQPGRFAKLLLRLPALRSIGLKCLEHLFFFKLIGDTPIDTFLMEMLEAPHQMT
Outline: as §2

[16] = qHTS assay for small molecule agonists of retinoid X receptor alpha signaling (AID 588544; calls by dose curve;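 as to activation: 0% = DMSO basal wells and 100% = reference agonist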); conditions: HEK293T RXRa-UAS-bla, beta-lactamase reporter, 18 h; 530 nm emission
[17] = molecular target: Retinoic acid receptor RXR-alpha (Homo sapiens) (UniProt P19793); assay: as above; conditions: HEK293T RXRa-UAS-bla, beta-lactamase reporter, 18 h; series mostly up to 76.7 µM
[18] = molecular target: Peroxisome proliferator-activated receptor gamma (Homo sapiens) (UniProt P37231); assay: qHTS assay for small molecule agonists of peroxisome proliferator-activated receptor gamma signaling (AID 588536; active = well fitted curve in the direction sought with a large enough effect in the signal ratio, with a control signal flat, not every such curve was filed as active; the % refers to the signal ratio;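 also: 0% = DMSO basal wells and 100% = rosiglitazone at 2 µM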); conditions: HEK293 PPARg-UAS-bla, beta-lactamase ratio, 16 h, percent of rosiglitazone response, DMSO as zero; series mostly up to 76.7 µM
Chain of Peroxisome proliferator-activated receptor gamma (Homo sapiens) (P37231 whole entry, looked up): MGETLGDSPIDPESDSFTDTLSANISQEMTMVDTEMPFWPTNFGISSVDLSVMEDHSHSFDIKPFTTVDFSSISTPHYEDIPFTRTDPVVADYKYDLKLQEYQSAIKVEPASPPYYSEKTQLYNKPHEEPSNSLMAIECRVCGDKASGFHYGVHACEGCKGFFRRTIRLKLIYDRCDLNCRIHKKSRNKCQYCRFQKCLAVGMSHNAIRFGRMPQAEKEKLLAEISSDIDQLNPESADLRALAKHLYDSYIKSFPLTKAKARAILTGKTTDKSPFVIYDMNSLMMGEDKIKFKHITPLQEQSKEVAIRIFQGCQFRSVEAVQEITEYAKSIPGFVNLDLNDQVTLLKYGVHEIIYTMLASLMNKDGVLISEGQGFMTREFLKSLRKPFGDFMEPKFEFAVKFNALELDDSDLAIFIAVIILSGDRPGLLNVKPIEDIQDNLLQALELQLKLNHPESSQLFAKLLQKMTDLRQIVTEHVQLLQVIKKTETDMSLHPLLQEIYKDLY
Outline: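 GeneBLAzer PPAR-gamma-UAS-bla HEK293 cells in 1% charcoal/dextran-treated FBS medium were treated 16 h at 37 C with compounds. Beta-lactamase activity was read by CCF4 ratio (460/530 nm). Response was normalized to 2 uM rosiglitazone (100%) and DMSO, then Hill-fitted for EC50 and efficacy.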

[19] = molecular target: Peroxisome proliferator-activated receptor gamma (Homo sapiens) (UniProt P37231); assay: qHTS assay for small molecule antagonists of peroxisome proliferator-activated receptor gamma signaling (AID 588537; active = well fitted inhibition curve with a large enough effect in the signal ratio, with a control signal flat, not every such curve was filed as active; the % refers to the signal ratio;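 also: reporter cells co-stimulated with 50 nM rosiglitazone agonist during compound treatment; % of control where 0% means no effect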); conditions: HEK293 PPARg-UAS-bla, beta-lactamase ratio, antagonist mode; series mostly up to 76.8 µM
Outline: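 PPARγ-UAS-bla HEK293 cells (3000/well) in 1% charcoal/dextran-stripped FBS are treated with compound, then stimulated with 50 nM rosiglitazone for 16 h at 37 °C. Read-out is CCF4 β-lactamase fluorescence after 2 h at RT. IC50 comes from Hill fits normalised to rosiglitazone and DMSO.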

Clc1ccc(C(c2ccccc2Cl)C(Cl)Cl)cc1 (centres undefined)
-16.9%: max response [2]
active: Potency [6] 31.6 µM and 10 µM and 5.62 µM
inactive: activation [1] -3.98% | outcome [3] | outcome [4] | activity change % (negative = inhibition) [5] -34.3% | Potency [7] | Potency [8]

COc1ccc2c(c1)c(CC(=O)O)c(C)n2C(=O)c1ccc(Cl)cc1
inactive: activation [9] -9.17% | activation [1] -6.76% | Potency [10] | outcome [4] | Potency [7]

O=c1c(-c2ccc(O)cc2)coc2cc(O)cc(O)c12
18.6%: max response [14]
active: Potency [11] 25.1 µM | Potency [15] 35.5 µM | Potency [7] 9.07 µM
inactive: activation [1] -14.7% and -3.51% | outcome [12] | outcome [13] | outcome [4] | activity change % (negative = inhibition) [5] -35.3% | Potency [8]

O=c1[nH]cc(F)c(=O)[nH]1
-12.4%: max response [16]
inactive: Potency [10] | outcome [12] | outcome [13] | outcome [17] | max response [15] 17.9% | Potency [7] | Potency [8]
-11.8%: max response [14]

CCOC(=O)C(C)(C)Oc1ccc(Cl)cc1
-5.41%: max response [14]
-15.2%: max response [2]
inactive: Potency [11] | activation [1] -5.3% | Potency [10] | outcome [3] | outcome [18] | Potency [19] | outcome [12] | outcome [13] | outcome [17] | outcome [4] | max response [15] 3.43% | activity change % (negative = inhibition) [5] 7.19% | Potency [7] | Potency [8]
-9.24%: max response [16]

Cn1c(=O)c2c(ncn2C)n(C)c1=O
inactive: activation [1] -1.83% | Potency [10] | outcome [18] | Potency [19] | outcome [17] | max response [15] -0.557% and -14.2% | Potency [7] | Potency [8]
-3.75% and 14.5%: max response [16]
0.479% and 2.47%: max response [14]

Cn1cnc2c1c(=O)[nH]c(=O)n2C
inactive: Potency [11] | activation [1] -4.06% | Potency [10] | outcome [3] | outcome [18] | Potency [19] | outcome [12] | outcome [13] | outcome [4] | max response [15] -5.33% | activity change % (negative = inhibition) [5] 8.64% | Potency [7] | Potency [8]
-0.801%: max response [14]
-1.33%: max response [2]

COc1cc2c(c(OC)c1OC)-c1ccc(OC)c(=O)cc1[C@@H](NC(C)=O)CC2
inactive: activation [9] -5.98% and 0.799% and 0.899% | outcome [13] | outcome [4] | Potency [6] | Potency [7] | Potency [8]

CCc1cccc2c3c([nH]c12)C(CC)(CC(=O)O)OCC3 (centres undefined)
inactive: Potency [6]

CCN1CCCC1CNC(=O)c1cc(S(=O)(=O)CC)c(N)cc1OC (centres undefined)
inactive: Potency [7]

COc1ccccc1N1CCN(CC(O)COc2cccc3ccccc23)CC1 (centres undefined)
inactive: Potency [7]

CC(=O)OCC(CCn1cnc2cnc(N)nc21)COC(C)=O
inactive: Potency [6] | Potency [7] | Potency [8]

CC1COc2c(N3CCN(C)CC3)c(F)cc3c(=O)c(C(=O)O)cn1c23 (centres undefined)
inactive: Potency [6]

Cn1ccc2cc3c(cc21)CCN3C(=O)Nc1cccnc1
inactive: Potency [6]
active: Potency [7] 6.42 µM
